Screening results deposited in PubChem by National Center for Advancing Translational Sciences (NCATS).
AID inh: inhibitors of human activation induced cytidine deaminase | Potency, µM (highest dose often 115 µM), hits mostly inhibitors | 91,000 tested, 0.32% active | Q9GZX7 | AID deamination FRET fluorescence, UDG-coupled, 4 h; also: nearly all actives have a fitted effect of over 25% in size
Target sequence (Q9GZX7 whole entry, looked up): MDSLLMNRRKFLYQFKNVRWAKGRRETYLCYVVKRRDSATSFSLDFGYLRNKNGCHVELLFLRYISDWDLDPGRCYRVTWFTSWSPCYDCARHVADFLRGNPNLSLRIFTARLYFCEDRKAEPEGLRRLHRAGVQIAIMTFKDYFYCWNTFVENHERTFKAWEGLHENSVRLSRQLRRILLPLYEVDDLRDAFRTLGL
UDG counterscr: blocks uracil-DNA glycosylase in AID counter-screen; FRET deamination/UDG coupled assay, UDG read, 4 h; Potency, µM (top dose mostly 115 µM), for the others: top-dose activity change, negative = inhibition, hits mostly inhibitors; 91,000 tested, 0.14% active; AID 1347430; also: nearly all actives have a fitted effect of over 65% in size
* = called active by the depositor; i = inactive; ? = inconclusive; ! = not confirmed by another sample; [ ] = remark or other dose. Most compounds without a hit are left out; they make up all but 0.47% or so of the library. Calls follow the shape of the dose curve; as a rule, active = well fitted curve in the direction sought with a large enough effect; inconclusive = small, poorly fitted or top-dose-only effect, or another doubt; inactive = no such curve, though single readings can be large; an effect the other way counts as inactive or inconclusive. % is scaled to controls: 0 for no effect and ±100 for the full control effect; potency is read from the fitted curve at half-maximal effect.

SMILES	AID inh	UDG counterscr
Cc1ccccc1C(=O)OCc1nc(N)c2ccccc2n1	i	-9%
C#CCNC(=O)CN1CCCC1C(=O)NCC(F)(F)F (stereo unspecified)	i	-1%
CCOC(=O)c1sc(N)c(C#N)c1CSCc1ccccc1	i	-16%
CCc1cc(C(=O)Nc2sc(Cc3ccccc3)cc2C(N)=O)cs1	i	2%
CC(C)C(=O)NC(=S)Nc1cccc(Cl)c1	i	-8%
O=c1n(Cc2cccc(F)c2)c2ccccc2c2nc(-c3ccccc3)nn12	i	3%[57.5 µM]
COc1cccc(CNC(=O)c2oc3c(c2C)-c2nn(Cc4cccc(Cl)c4)cc2CC3)c1	?	-18%[57.5 µM]
CCc1ccc(Nc2nnc(-n3nc(C)cc3C)c3ccccc23)cc1	i	30%
CCOc1ccccc1NC(=O)CSc1nc2ccccc2nc1N1CCOCC1	22µM*	?
CC(=O)C1=CC[C@H]2[C@@H]3CC[C@H]4C[C@@H](O)CC[C@]4(C)[C@H]3CC[C@]12C	i	-7%
CCOC(=O)CSc1nc(-c2ccc(OCC)cc2)cc(C(F)(F)F)c1C#N	i	1%
Cc1cc(-c2ccc(C)c(S(=O)(=O)N3CCCC(C)C3)c2)on1 (stereo unspecified)	25µM*	12%
Cc1cccc(-c2nc(CN3CCCC(C(=O)N4CCN(c5cc(Cl)ccc5C)CC4)C3)c(C)o2)c1 (stereo unspecified)	?	89µM*
CC1Cc2ccccc2N1S(=O)(=O)c1nnc(NC(=O)c2ccccc2)s1 (stereo unspecified)	i	4%
Cc1ccc(-c2noc(CSc3nnc(C)n3-c3ccc(F)cc3)n2)cc1	i	?
Cc1ccccc1C(=O)OCC(=O)Nc1cc(F)cc(F)c1	i	-12%
CC(=O)N1CCc2c(sc3c2c(=O)n(Cc2ccccc2)c(=O)n3Cc2ccc(Cl)cc2)C1	i	1%
C(#CCN1CCN(Cc2ccccc2)CC1)COCCOCc1ccccc1	i	-2%
N#Cc1ccccc1OCC(=O)N1CCC(c2nc3ccccc3o2)CC1	i	10%
O=S(CCCOc1ccc(F)cc1)Cc1cccc(F)c1 (stereo unspecified)	i	-6%
Cc1ccc(C2CCN(C(=O)c3cnn(-c4cccc(Cl)c4)c3C3CCN(C(=O)OC(C)(C)C)CC3)C2)cc1 (stereo unspecified)	?	-2%
N#Cc1cc2c(nc1SCCOc1ccccc1)CCCCC2	i	-14%
COc1ccc(Nc2nc3ccccc3nc2NS(=O)(=O)c2ccc(Cl)cc2)cc1OC	79µM*!	-5%
O=C(c1ccc2c(Cl)c3c(nc2c1)CCCC3)N1CCN(c2cccc(Cl)c2)CC1	14µM*	-14%
Cc1ccc(OCCCSc2nc(-c3ccc(C(C)(C)C)cc3)nc3cc(=O)[nH]n23)cc1C	45µM*	?
SMILES	AID inh	UDG counterscr
CCN(CC)C(=O)c1sc2c(c1C)c(=O)n(-c1ccc(Cl)c(Cl)c1)c(=O)n2Cc1cc(=O)n2ccccc2n1	89µM*	?
CS(=O)(=O)N1CCCC(c2nc3ccccc3o2)C1 (stereo unspecified)	i	-2%
COc1ccc(CNCCC(c2ccccc2)c2ccc3c(c2)OCO3)cc1 (stereo unspecified)	45µM*	5%
Cc1nnc(SCc2nc(-c3ccc(Cl)cc3)no2)n1-c1ccc(F)cc1	?	79µM*
Clc1cccc(CSc2cccc3cccnc23)c1	25µM*	-3%
CN1/C(=C/C(=O)COC(=O)c2cc3c(s2)CCC3)C(C)(C)c2ccccc21	i	-2%
Cc1ccc(-n2nnnc2C2(Nc3ccccc3)CCCCC2)cc1	i	2%
CCOc1ccc(Nc2nnc(-n3nc(C)cc3C)c3ccccc23)cc1	i	79µM*
CCc1ccc(NS(=O)(=O)c2cc(-c3cnc(C4CC4)o3)ccc2C)cc1	i	-9%
c1ccc(CNCc2ccc(OCc3ccccc3)cc2)cc1	i	-9%
CCCCN(CCCC)CC(O)Cn1cc(/C=C/C(=O)c2ccccc2)c2ccccc21 (stereo unspecified)	32µM*	-16%
Cc1ccc(-c2cc(C(=O)OCC(=O)N3CCCC3=O)c3ccccc3n2)o1	i	4%
O=C(O)c1cc2c(c(S(=O)(=O)Nc3cccc(Cl)c3F)c1)CCC2	i	2%
Nc1c(S(=O)(=O)O)cc(Nc2ccc(Nc3nc(Cl)nc(Nc4ccc(S(=O)(=O)O)cc4)n3)c(S(=O)(=O)O)c2)c2c1C(=O)c1ccccc1C2=O	22µM*	-19%
CC1(C)CC(=O)C2=C(C1)OC1=C(C(=O)CC(C)(C)C1)C2c1ccc(C(=O)O)cc1	i	0%
Cc1sc(N)nc1Cc1ccccc1	i	2%
COc1ccc(Nc2nc(NCCO)c3nccnc3n2)cc1	i	1%
COc1cccc(Cc2nc3ccccc3nc2SCC(=O)N2CCCCC2C)c1 (stereo unspecified)	?	-3%
Cc1nn(-c2nc3ccccc3o2)c2c1C(c1cccc(C(F)(F)F)c1)CC(=O)N2 (stereo unspecified)	i	-6%
CC(C)C(C)NC(=O)CCc1ccc(C#N)cc1 (stereo unspecified)	i	1%
